# Source: PubChem BioAssay AID862 (The Scripps Research Institute Molecular Screening Center, 2007)
# Out of some 190,000 compounds screened, about 1,700 (0.89%) were called active. The entries come from a sample that favours actives as a whole. Values without a mark were called inactive.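 Rule for the calls: active = inhibition above the mean inhibition across all screened compounds plus 3 SD (cut at about 44% in these data); inactive = the rest.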
# Assay: blockers of STAT3 transcriptional signaling – U3A cells, luciferase, luminescence, MLSCN library, primary screen (AID 862);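 note: 0% = DMSO only wells and 100% = 100 µM nifuroxazide control wells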
# Conditions: IL-6 STAT3-luciferase reporter, at 5.5 µM, hits give high values, host cell line lacks STAT1
row,Structure (SMILES),inhibition
1,O=C(NCc1ccccc1Cl)C1CCN(S(=O)(=O)N2CCOCC2)CC1,2.3%
2,O=C(c1ccccc1)c1ccc(OCC(O)CN2CCCC2)cc1 (stereo unspecified),-2.9%
3,Cc1ccc(-c2csc(NC(=O)Cc3cccs3)n2)cc1C,12.1%
4,Cc1cc(C(=O)Cn2cnc3cc([N+](=O)[O-])ccc3c2=O)c(C)n1CC1CCCO1 (stereo unspecified),8.2%
5,Cc1ccc(Cn2ccc(NC(=O)c3cc(C(C)C)on3)n2)cc1,15.3%
6,O=C(Nc1ccc(N2CCN(C(=O)c3cccs3)CC2)cc1)c1cccnc1Cl,1.7%
7,CC(=O)NCCc1nc2cc(NC(=O)c3ccccc3)ccc2n1C,15.8%
8,CCc1cc(-c2n[nH]c(=S)n2CC(C)C)cs1,5%
9,COC(=O)c1sc(NC(=O)c2csc3c2CCCC3)nc1C,-15.5%
10,C/C(=N\NC(=O)CSc1nc2ccccc2c(=O)n1-c1ccccc1C)c1cccs1,-9.1%
11,CC1CCN(c2ccc(C(=O)Nc3nnc(C4CC4)s3)cc2[N+](=O)[O-])CC1,-3%
12,O=C(Nc1ccn(Cc2ccccc2)n1)c1n[nH]c([N+](=O)[O-])c1Cl,53.5% (active)
13,COc1ccc(S(=O)(=O)Nc2ccc3oc(C)c(C(C)=O)c3c2)cc1,46% (active)
14,Cc1cccc(CSc2nnc(Cn3c(=O)sc4ccccc43)n2C)c1,5%
15,Cc1cc(=O)oc(C)c1C(=O)N1CCCCC1,6.3%
16,CC(=O)NC(Cc1ccc(F)c(F)c1)C(=O)NC1CCN(c2nnnn2-c2ccccc2)CC1 (stereo unspecified),10.3%
17,COc1ccc(-c2cn3ccsc3n2)cc1,28.9%
18,CO/N=C/CC(=O)c1ccc(OC)cc1,6.2%
19,COc1ccc2nc(Nc3nc4cc5c(cc4s3)OCCO5)sc2c1,10.2%
20,CC(=O)N1CCc2cc(Br)cc(S(=O)(=O)CCC(=O)Nc3c(C)n(C)n(-c4ccccc4)c3=O)c21,-1.8%
21,Cc1cccc(N(CC(=O)Nc2ccc(-c3nc4ccc(C)cc4s3)cc2)S(C)(=O)=O)c1,28%
22,COc1cc(NS(=O)(=O)c2ccc(NC(C)=O)cc2)cc(OC)c1,38%
23,COCCn1c(C)cc(C2=NNC(=Nc3ccc(F)cc3)SC2)c1C,-33.4%
24,COc1ccccc1CNC(=O)c1ccc(SC)cc1OC,11.4%
25,CCN(CC)c1ccc(/C=N/Nc2nc(C)cc(C)n2)c(O)c1,16%
26,CCOc1cccc(/C=C/c2ccc3ccccc3n2)c1OC(C)=O,58.6% (active)

row,Structure (SMILES),inhibition
1,Cc1noc(NS(=O)(=O)c2ccc(N/C=C/C(=O)c3ccccc3)cc2)c1C,-6.5%
2,COc1cc(OC)cc(C(=O)Nc2ccc(S(=O)(=O)Nc3cc(C)on3)cc2)c1,20.2%
3,O=C(O)c1ccc(N/N=C/c2ccc3ncccc3c2)cc1,69.5% (active)
4,Cc1ccc(C(=O)Cc2nnc(C)s2)cc1,-4.3%
5,O=c1[nH]c(CCl)nc2cc(-c3ccc(Cl)cc3)sc12,51.2% (active)
6,COc1ccccc1C1SCCN1C(=O)c1ccc([N+](=O)[O-])cc1 (stereo unspecified),-1.1%
7,Fc1ccc2[nH]c3c(N4CCN(Cc5ccc6c(c5)OCO6)CC4)ncnc3c2c1,65.5% (active)
8,O=C(c1cc(=O)c2ccccc2o1)N1CCN(c2ccccc2)CC1,4.4%
9,CCCCC(O)(CCCC)C(=O)NN(C(=O)CCl)c1ccccc1,2.7%
10,C(=N\Nc1ccc2ccccc2n1)/c1ccc2c(c1)OCO2,91.2% (active)
11,CCc1c(C)nc2c(OC)cccc2c1Cl,3.4%
12,Cc1cc(NC(=O)c2cc(-c3cccs3)on2)nn1Cc1ccc(Cl)cc1,47.2% (active)
13,Cc1nc(-c2ccc(NC(=O)c3cccs3)cc2)cs1,78.1% (active)
14,C1CC1Cc1noc(CN2CCN(CC3CC3)CC2)n1,2.5%
15,O=C1CCCc2c1nc(-c1cccc(Cl)c1)n2O,-13.1%
16,CCS(=O)(=O)Nc1ccc(C2=NN(C(C)=O)C(c3cccs3)C2)cc1 (stereo unspecified),6.9%
17,COC(=O)c1sc2[nH]c(=S)n(N)c(=O)c2c1C,8.3%
18,Cc1cc(C2=NNC(=Nc3ccc(S(=O)(=O)N4CCOCC4)cc3)SC2)c(C)n1CC1CCCO1 (stereo unspecified),-0.3%
19,O=c1oc(/C=C/c2ccccc2)nc2ccccc12,44.2% (active)
20,CCn1c(/C=C/c2ccc([N+](=O)[O-])o2)nc2ccccc2c1=O,25.7%
21,CCCCCC(=O)Nc1ccc2oc(-c3ccncc3)nc2c1,21.8%
22,Cc1ccc(-n2nc3cc(C)c(NC(=O)c4cccnc4)cc3n2)cc1,11.8%
23,CCOC(=O)CSc1nc(C)cc2c1C(=O)OC2,-1%
24,COc1ccc(-n2ncc3c(N4CCc5ccccc54)ncnc32)cc1,2.3%
25,CSC(=S)N/N=C/c1c[nH]c2ccccc12,-10.1%
26,Fc1cccc(CSc2nnc3ccc(-c4ccncc4)nn23)c1,9.1%

row,Structure (SMILES),inhibition
1,COc1cc(SC)ccc1C(=O)NCCOc1ccccc1Cl,-8.5%
2,CCn1c2ccccc2c2cc(NC(=O)COC(=O)c3cc(S(=O)(=O)N4CCCCC4)ccc3Cl)ccc21,4%
3,CCN1CCCC1CNc1ncnc2c1[nH]c1ccc(F)cc12 (stereo unspecified),-30.1%
4,O=C(CN1C(=O)c2ccccc2S1(=O)=O)N1CCc2ccccc21,89.1% (active)
5,CC(C)Cn1c(N)c(C(=O)COC(=O)CN2C(=O)C3CC=CCC3C2=O)c(=O)n(C)c1=O (stereo unspecified),30.1%
6,COc1ccc(C(=O)NC(=S)Nc2ccc(Cl)cn2)cc1OC,20.4%
7,Cc1ccc(-n2ncc3c(=O)[nH]cnc32)c(C)c1,10.7%
8,CCN(CC)c1ccc(/C=N/Nc2nc(C)cc(=O)[nH]2)cc1,46.4% (active)
9,Cc1ccc(S(=O)(=O)N2CCN(CC(=O)N/N=C/c3cc([N+](=O)[O-])ccc3Cl)CC2)cc1,-9.8%
10,CCCCCC(=O)Nc1ccc(-c2cn3cccnc3n2)cc1,11.1%
11,CCOc1ccc(N2C(=O)Nc3ccccc3C2(O)C(=O)NCc2ccco2)cc1 (stereo unspecified),4.6%
12,COc1ccc(C(=O)Nc2ccc(-n3nncc3C(C)(C)C)cc2)cc1,-0.3%
13,O=C(O)c1cccc(NC(=S)N/N=C/c2c[nH]c3ccccc23)c1,73.2% (active)
14,O=C(NCCc1ccccc1)c1ccc(OCCOc2ccccc2)cc1,-1.4%
15,Nc1ccc(-c2nnc(-c3ccc(-c4ccccc4)cc3)o2)cc1,-2.7%
16,O=C(Nc1ccccc1C(=O)N1CCOCC1)c1ccc(CSc2ccccc2)cc1,24%
17,O=[N+]([O-])c1cc(S(=O)(=O)N2CCCC2)ccc1NN=C1CCCC1,8.3%
18,CC(=O)Nc1ccc(NC(=O)COc2ccc(S(=O)(=O)NC(C)c3ccccc3)cc2)cc1 (stereo unspecified),16.1%
19,[O-][n+]1c2c(nn1-c1ccc(Cl)c(Cl)c1)-c1nonc1CC2,5.8%
20,O=C(NCC1COc2ccccc2O1)C1(c2ccccc2)CCCC1 (stereo unspecified),9.6%
21,O=c1c2ccccc2nc2n1C(CSc1ccc(F)cc1)CN2 (stereo unspecified),-2.2%
22,Cc1ccc(-c2nc3ccccc3[nH]2)cc1N,-19.1%
23,CCCn1nc(C(=O)Nc2ccc3nc(C)sc3c2)c2ccccc2c1=O,0.8%
24,O=C(NCCCn1ccnc1)C(=O)c1cn(CC(=O)N2CCCCCC2)c2ccccc12,6.5%
25,O=C(Oc1ccc(-c2nc(-c3ccccn3)no2)cc1)c1ccccc1,76.7% (active)
26,CC(C)Oc1ccc(CCc2nnc(SCC(=O)O)n2-c2ccccc2)cc1,13.3%

row,Structure (SMILES),inhibition
1,Cc1ccc(CN(Cc2cccnc2)C(=S)Nc2cccc(Cl)c2C)cc1,9.3%
2,NC1=NC(=O)S/C1=C\c1ccc(O)cc1,3.3%
3,Cc1ccc(NC(=O)CN(C)CC(=O)Nc2cccc(F)c2)cc1[N+](=O)[O-],46.8% (active)
4,O=c1c2c(nc3cc(-c4cccc(Cl)c4)[nH]n13)CCCC2,65.7% (active)
5,c1ccc2c(CSCc3nc4ccccc4[nH]3)cccc2c1,4.1%
6,CC(C)Cn1c(N)c(C(=O)NCc2cccs2)c2nc3ccccc3nc21,-8.7%
7,COc1ccc(NS(=O)(=O)c2ccc(NC(C)=O)cc2)cc1OC,47.9% (active)
8,O=c1c2ccccc2nc2n1C(CSCc1ccccc1)CS2 (stereo unspecified),18.7%
9,CC(C)N(C(=O)CSc1nc(COc2ccccc2)nc2ccccc12)C(C)C,10.8%
10,COc1ccc(C(=O)/C=C/Nc2ccccn2)cc1,97.2% (active)
11,CS(=O)(=O)N(Cc1ccccc1Cl)c1ccc(C(=O)NCc2cccnc2)cc1,-0.3%
12,Cc1cc(C)nc(SC2CCCCC2NS(=O)(=O)c2ccc(Cl)cc2)n1 (stereo unspecified),-5.1%
13,CN(CCc1ccccn1)C(=O)CCC1CCCN(Cc2ccccc2OC(F)F)C1 (stereo unspecified),4.3%
14,Clc1cccc(-c2nc(NCC3CCCO3)c3ccccc3n2)c1 (stereo unspecified),15.5%
15,Cc1cc(C(=O)CSc2nc(N)cc(=O)[nH]2)c(C)n1-c1cccc(F)c1,20.1%
16,C=CCn1c(C)cc(C2=NNC(=NCC)SC2)c1C,108% (active)
17,CCC(=O)Oc1cccc(C(=O)Nc2ccc(-c3nnc(-c4ccco4)o3)cc2)c1,11.2%
18,CN(CC(=O)Nc1cccc(F)c1)CC(=O)Nc1cccc([N+](=O)[O-])c1,-4.2%
19,COc1ccc(C(=O)Nc2ccccc2C(=O)N/N=C/c2ccc(O)c(OC)c2)cc1,106% (active)
20,CCCN(CC(=O)Nc1ccc(C(N)=O)cc1)CC(=O)Nc1ccccc1C,3.9%
21,OCCC1CN(Cc2ccc(Oc3ncccn3)cc2)CCN1CCc1ccccc1 (stereo unspecified),4.1%
22,Cn1c(CNC(=O)C(C)(C)C)nc2ccccc21,15.4%
23,Cc1nn(CC#N)c(=O)n1N(C)c1ncc(C(F)(F)F)cc1Cl,6.6%
